# Reference: PubChem BioAssay (NCATS)
# Results filed as inconclusive are left out. A call without a number means that no potency is given here. Activity calls are given as the source filed them. Calls come from the whole dose curve; as a rule, active = well fitted inhibition curve with a large enough effect; inconclusive = small, poorly fitted or top-dose-only effect; inactive = flat fitted curve, though single readings scatter.
# What was measured:
# Assay in all cases: qHTS profiling for inhibitors of Plasmodium falciparum proliferation (AID 504749); note: nearly all actives have a fitted effect of over 60% in size
# Conditions in all cases: P. falciparum in erythrocytes, SYBR Green DNA, 72 h; series mostly up to 28.7 µM
# [1] = test system: CP286
# How it was run: (§1)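 Infected RBCs, 0.3% parasitemia/2.5% Hct final; cpd 72 h, 37 C, 5% CO2; lysis buffer with saponin/triton/SYBR Green I, o/n RT dark; FI 485/535; norm. to artemisinin (0.29 uM) and DMSO.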
# [2] = test system: CP291
# How it was run: as §1
# [3] = test system: CP297
# How it was run: as §1
# [4] = test system: CP305
# How it was run: as §1
# [5] = test system: CP315
# How it was run: as §1
# [6] = test system: CP325
# How it was run: as §1
# [7] = test system: CP329
# How it was run: as §1
# [8] = test system: CP335
# How it was run: as §1
# [9] = test system: DFO2036
# How it was run: as §1
# [10] = test system: DIV14
# How it was run: as §1
# [11] = test system: DIV17
# How it was run: as §1
# [12] = test system: DIV30
# How it was run: as §1
# [13] = test system: Dd2
# How it was run: as §1
# [14] = test system: ECU
# How it was run: as §1
# [15] = test system: FAB9
# How it was run: as §1
# [16] = test system: GB4
# How it was run: as §1
# [17] = test system: HB3
# How it was run: as §1
# [18] = test system: ICS
# How it was run: as §1
# [19] = test system: JCK
# How it was run: as §1
# [20] = test system: N140
# How it was run: as §1
# Potency is the fitted concentration of half-maximal effect.
SMILES,Potency [1],Potency [2],Potency [3],Potency [4],Potency [5],Potency [6],Potency [7],Potency [8],Potency [9],Potency [10],Potency [11],Potency [12],Potency [13],Potency [14],Potency [15],Potency [16],Potency [17],Potency [18],Potency [19],Potency [20]
N[C@@H](Cc1c[nH]c2ccc(O)cc12)C(=O)O,inactive,inactive,inactive,inactive,inactive,inactive,inactive,inactive,inactive,inactive,inactive,inactive,inactive,inactive,inactive,inactive,inactive,inactive,inactive,inactive
CCOC(=O)c1ncn2c1CN(C)C(=O)c1cc(F)ccc1-2,inactive,inactive,inactive,inactive,inactive,inactive,inactive,inactive,inactive,inactive,inactive,inactive,inactive,inactive,inactive,inactive,inactive,inactive,inactive,inactive
CCOC(=O)C(C)(C)Oc1ccc(Cl)cc1,inactive,inactive,inactive,inactive,inactive,inactive,inactive,inactive,inactive,inactive,inactive,inactive,inactive,inactive,inactive,inactive,inactive,inactive,inactive,inactive
Nc1nnc(-c2cccc(Cl)c2Cl)c(N)n1,inactive,inactive,inactive,inactive,inactive,inactive,inactive,inactive,inactive,inactive,inactive,,inactive,inactive,inactive,inactive,inactive,inactive,inactive,inactive
Cn1c(=O)c2[nH]cnc2n(C)c1=O,inactive,inactive,inactive,inactive,inactive,inactive,inactive,inactive,inactive,inactive,inactive,inactive,inactive,inactive,inactive,inactive,inactive,inactive,inactive,inactive
NS(=O)(=O)c1cc2c(cc1Cl)NCNS2(=O)=O,inactive,inactive,inactive,inactive,inactive,inactive,inactive,inactive,inactive,inactive,inactive,inactive,inactive,inactive,inactive,inactive,inactive,inactive,inactive,inactive
NC(=O)NO,inactive,inactive,inactive,inactive,inactive,inactive,inactive,inactive,inactive,,inactive,inactive,inactive,inactive,inactive,inactive,inactive,inactive,inactive,inactive
Cc1cn([C@H]2C[C@H](N=[N+]=[N-])[C@@H](CO)O2)c(=O)[nH]c1=O,inactive,inactive,inactive,inactive,inactive,inactive,inactive,inactive,inactive,inactive,inactive,inactive,inactive,inactive,inactive,inactive,inactive,inactive,inactive,inactive
CC(=O)OCC(CCn1cnc2cnc(N)nc21)COC(C)=O,inactive,inactive,inactive,inactive,inactive,inactive,inactive,inactive,inactive,inactive,inactive,inactive,inactive,inactive,inactive,inactive,inactive,inactive,inactive,inactive
COC(=O)Nc1nc2ccc(C(=O)c3cccs3)cc2[nH]1,inactive,inactive,inactive,inactive,inactive,inactive,inactive,inactive,inactive,,,inactive,inactive,inactive,inactive,inactive,inactive,inactive,inactive,inactive
Clc1ccc2nsnc2c1NC1=NCCN1,inactive,inactive,inactive,inactive,inactive,inactive,inactive,inactive,inactive,inactive,inactive,inactive,inactive,inactive,inactive,inactive,inactive,inactive,inactive,inactive
NC(=O)OCC(COC(N)=O)c1ccccc1,inactive,inactive,inactive,inactive,inactive,inactive,inactive,,inactive,inactive,inactive,inactive,inactive,inactive,inactive,inactive,inactive,inactive,inactive,inactive
NCCCCCC(=O)O,inactive,inactive,inactive,inactive,inactive,inactive,inactive,inactive,inactive,inactive,inactive,inactive,inactive,inactive,inactive,inactive,inactive,inactive,inactive,inactive
CC[N+](CC)(CC)CCOc1cccc(OCC[N+](CC)(CC)CC)c1OCC[N+](CC)(CC)CC,inactive,inactive,inactive,inactive,inactive,inactive,inactive,inactive,inactive,inactive,inactive,inactive,inactive,inactive,inactive,inactive,inactive,inactive,inactive,inactive
CC(C)Cc1ccc(C(C)C(=O)O)cc1 (stereo not drawn),inactive,inactive,inactive,inactive,inactive,inactive,inactive,inactive,inactive,inactive,inactive,inactive,inactive,inactive,inactive,inactive,inactive,inactive,inactive,inactive
CC(CCc1ccc(O)cc1)NCCc1ccc(O)c(O)c1 (stereo not drawn),inactive,inactive,inactive,inactive,inactive,inactive,inactive,inactive,inactive,inactive,inactive,inactive,,inactive,inactive,inactive,inactive,inactive,inactive,inactive
COc1ccccc1N1CCN(CC(O)COc2cccc3ccccc23)CC1 (stereo not drawn),inactive,inactive,inactive,inactive,inactive,inactive,inactive,inactive,inactive,,,inactive,inactive,inactive,inactive,,inactive,,inactive,inactive
Cn1cnc2c1c(=O)[nH]c(=O)n2C,inactive,inactive,inactive,inactive,inactive,inactive,inactive,inactive,inactive,inactive,inactive,inactive,inactive,inactive,inactive,inactive,inactive,inactive,inactive,inactive
CN1C(C(=O)Nc2ccccn2)=C(O)c2ccccc2S1(=O)=O,inactive,inactive,inactive,inactive,inactive,inactive,inactive,inactive,inactive,inactive,inactive,inactive,inactive,inactive,inactive,inactive,inactive,inactive,inactive,inactive
Cc1cc(C(C)(C)C)c(O)c(C)c1CC1=NCCN1,inactive,inactive,inactive,inactive,inactive,inactive,inactive,inactive,inactive,inactive,inactive,inactive,inactive,inactive,inactive,inactive,inactive,inactive,inactive,inactive
Cc1cnc(C(=O)NCCc2ccc(S(=O)(=O)NC(=O)NC3CCCCC3)cc2)cn1,inactive,inactive,inactive,inactive,inactive,inactive,inactive,inactive,inactive,inactive,inactive,inactive,inactive,inactive,inactive,inactive,inactive,inactive,inactive,inactive
COc1ccccc1OCC(O)CN1CCN(CC(=O)Nc2c(C)cccc2C)CC1 (stereo not drawn),inactive,inactive,inactive,inactive,inactive,inactive,inactive,inactive,inactive,inactive,inactive,inactive,inactive,inactive,inactive,inactive,inactive,inactive,inactive,inactive
CS(=O)(=O)Nc1ccc([N+](=O)[O-])cc1Oc1ccccc1,inactive,inactive,inactive,inactive,inactive,inactive,inactive,inactive,inactive,inactive,inactive,inactive,inactive,inactive,inactive,inactive,inactive,inactive,inactive,inactive
Clc1ccccc1C(c1ccccc1)(c1ccccc1)n1ccnc1,1580 nM (active),2030 nM (active),455 nM (active),5100 nM (active),2030 nM (active),1810 nM (active),2870 nM (active),1280 nM (active),708 nM (active),455 nM (active),287 nM (active),228 nM (active),708 nM (active),158 nM (active),1780 nM (active),809 nM (active),501 nM (active),126 nM (active),708 nM (active),224 nM (active)
CC(C)NCC(O)c1ccc(O)c(O)c1 (stereo not drawn),inactive,inactive,inactive,inactive,inactive,inactive,inactive,inactive,inactive,,inactive,inactive,inactive,inactive,inactive,,inactive,inactive,inactive,inactive
Cc1ccc(C(=O)Nc2ccc(S(=O)(=O)O)c3cc(S(=O)(=O)O)cc(S(=O)(=O)O)c23)cc1NC(=O)c1cccc(NC(=O)Nc2cccc(C(=O)Nc3cc(C(=O)Nc4ccc(S(=O)(=O)O)c5cc(S(=O)(=O)O)cc(S(=O)(=O)O)c45)ccc3C)c2)c1,inactive,inactive,inactive,inactive,inactive,inactive,inactive,inactive,inactive,inactive,inactive,inactive,inactive,inactive,inactive,inactive,inactive,inactive,inactive,inactive
